# Several values for one entry are separate records, joined by “and”; a condition that tells them apart may be missing. Identical values can stand only once. Records with an inconclusive call do not appear. Where a call stands in place of a potency, no number is given. Values without a mark were called inactive. Activity calls are given as the source filed them. Unless noted, calls follow the shape of the dose curve; as a rule, active = well fitted curve in the direction sought with a large enough effect in the repeat runs; inconclusive = weak or mixed curves; inactive = no such curve, though single readings can be large; an effect the other way counts as inactive or inconclusive.
# How the values were obtained:
# [1] = target: Luciferin 4-monooxygenase (Photinus pyralis) (UniProt P08659); assay: qHTS assay to identify small molecule inhibitors of firefly luciferase (AID 1224835); also: nearly all actives have a fitted effect of over 25% in size; as to activity change, negative = inhibition: series mostly up to about 120 µM
# In short: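 Biochemical qHTS: compounds run as interplate titrations against purified firefly enzyme, with D-luciferin and ATP each at its KM concentration. Light output recorded by CCD imaging.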
# [2] = qHTS assay to identify small molecule agonists of the constitutive androstane receptor (CAR) signaling pathway - cell viability counter screen (AID 1224836); also: nearly all actives have a fitted effect of over 45% in size; as to viability change, negative = cytotoxic: series mostly up to about 92 µM
# In short: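 23 h treatment, 37 C, 5% CO2. Cell line: HepG2 stably expressing hCAR with a CYP2B6-2.2kb construct. Co-treatment: PK11195, 0.75 uM final. Read-out: CellTiter-Fluor fluorescence intensity.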
# [3] = qHTS assay to identify small molecule antagonists of the constitutive androstane receptor (CAR) signaling pathway - cell viability counter screen (AID 1224837); also: nearly all actives have a fitted effect of over 45% in size; as to activity change, negative = cytotoxicity: series mostly up to about 92 µM
# In short: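 HepG2-CYP2B6-hCAR cells, 2500/well, 4 hr pre-incubation; compound titration, 15 conc.; CITCO 50 nM final; 23 hr, 37 C/5% CO2; CellTiter-Fluor, fluorescence intensity.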
# [4] = target: Nuclear receptor subfamily 1 group I member 3 (Homo sapiens) (UniProt Q14994); assay: qHTS assay to identify small molecule antagonists of the constitutive androstane receptor (CAR) signaling pathway (AID 1224838);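 also: HepG2 cells stably expressing hCAR with CYP2B6 luciferase reporter stimulated by CITCO; nearly all actives have a fitted effect of over 40% in size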
# In short: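 HepG2-CYP2B6-hCAR cells; 4 h pre-incubation; cpd (15 conc) + CITCO 50 nM final; 24 h, 37 C/5% CO2; ONE-Glo, luminescence.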
# [5] = target: Nuclear receptor subfamily 1 group I member 3 (Homo sapiens) (UniProt Q14994); assay: qHTS assay to identify small molecule agonists of the constitutive androstane receptor (CAR) signaling pathway (AID 1224839); also: nearly all actives have a fitted effect of over 15% in size;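 as to activation: HepG2 cells stably carrying human CAR and a CYP2B6 luciferase reporter; series mostly up to about 92 µM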
# In short: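 Compounds tested at 15 concentrations on HepG2 cells stably harbouring hCAR and CYP2B6-2.2kb reporter constructs, co-treated with PK11195 (0.75 uM final), 24 h at 37 C; luminescent reporter signal quantified.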
# [6] = qHTS assay to identify small molecule antagonists of the estrogen related receptor signaling pathway with the pleiotropic PPARgamma coactivator (PGC) from Tox21 10K library - cell viability counter screen (AID 1224840; active = well fitted cell-killing curve with a large enough effect in the repeat runs, not every such curve was filed as active; also: nearly all actives have a fitted effect of over 40% in size)
# In short: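 PGC/ERR cells, 2,000/well; 6 h pre-incubation 37 C/5% CO2; cpd in DMSO via pin tool; 17.5 h 37 C; CellTiter-Fluor, 30 min; fluorescence.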
# [7] = target: Thyrotropin receptor (Homo sapiens) (UniProt P16473); assay: qHTS assay to identify small molecule agonists of the thyroid stimulating hormone receptor (TSHR) signaling pathway (AID 1224843; calls by dose curve; also: nearly all actives have a fitted effect of over 45% in size)
# In short: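 TSHR-HEK293 cells in agonist mode, 30 min room-temperature step, then cAMP measured by competitive HTRF (cAMP-d2 with anti-cAMP cryptate) after 1 h at room temperature. Tested at 15 concentrations in triplicate.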
# [8] = qHTS assay to identify small molecule agonists of the hypoxia (HIF-1) signaling pathway - cell viability counter screen (AID 1224844; calls by dose curve; also: nearly all actives have a fitted effect of over 50% in size)
# In short: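 ME-180 HRE-bla cells, 2,000/well, 0.5% dialyzed FBS; 5 hr settle, 17 hr compound at 37C/5% CO2; CCF4-AM reporter read first, then CellTiter-Glo luminescence after 30 min RT.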
# [9] = qHTS assay to identify small molecule antagonists of the estrogen related receptor signaling pathway with the pleiotropic PPARgamma coactivator (PGC) from Tox21 10K library (AID 1224841; call rule not given here; also: actives are mostly falling curves and most rising ones were filed inactive; nearly all actives have a fitted effect of over 50% in size; as to activity, negative = inhibition: series mostly up to about 92 µM)
# In short: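 PGC/ERR cell line, 2,000 cells/well; 6 h pre-incubation 37 C/5% CO2; compounds (DMSO) pinned in; 18 h, 37 C; One-Glo, 30 min RT; luminescence.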
# [10] = qHTS assay to identify small molecule agonists of the estrogen related receptor signaling pathway with the pleiotropic PPARgamma coactivator (PGC) from Tox21 10K library (AID 1224842); also: nearly all actives have a fitted effect of over 15% in size
# In short: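 PGC/ERR reporter cell line, 2,000 cells per well, incubated 6 h at 37 C before 23 nL compound in DMSO was added. After 18 h at 37 C, One-Glo luminescence read following 30 min at room temperature.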
# Potency is read from the fitted curve at half-maximal effect.
# Nuclear receptor subfamily 1 group I member 3 (Homo sapiens), sequence (Q14994 whole entry, looked up): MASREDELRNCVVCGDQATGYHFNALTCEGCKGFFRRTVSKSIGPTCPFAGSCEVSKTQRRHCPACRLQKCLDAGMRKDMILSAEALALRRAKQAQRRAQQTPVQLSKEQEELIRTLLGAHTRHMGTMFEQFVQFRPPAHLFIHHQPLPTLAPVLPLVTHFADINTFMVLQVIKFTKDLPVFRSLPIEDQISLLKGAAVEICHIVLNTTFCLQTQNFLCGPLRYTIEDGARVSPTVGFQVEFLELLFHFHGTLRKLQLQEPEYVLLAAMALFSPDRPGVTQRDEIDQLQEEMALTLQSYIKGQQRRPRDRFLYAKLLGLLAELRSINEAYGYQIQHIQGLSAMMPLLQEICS
# Thyrotropin receptor (Homo sapiens), sequence (P16473 whole entry, looked up): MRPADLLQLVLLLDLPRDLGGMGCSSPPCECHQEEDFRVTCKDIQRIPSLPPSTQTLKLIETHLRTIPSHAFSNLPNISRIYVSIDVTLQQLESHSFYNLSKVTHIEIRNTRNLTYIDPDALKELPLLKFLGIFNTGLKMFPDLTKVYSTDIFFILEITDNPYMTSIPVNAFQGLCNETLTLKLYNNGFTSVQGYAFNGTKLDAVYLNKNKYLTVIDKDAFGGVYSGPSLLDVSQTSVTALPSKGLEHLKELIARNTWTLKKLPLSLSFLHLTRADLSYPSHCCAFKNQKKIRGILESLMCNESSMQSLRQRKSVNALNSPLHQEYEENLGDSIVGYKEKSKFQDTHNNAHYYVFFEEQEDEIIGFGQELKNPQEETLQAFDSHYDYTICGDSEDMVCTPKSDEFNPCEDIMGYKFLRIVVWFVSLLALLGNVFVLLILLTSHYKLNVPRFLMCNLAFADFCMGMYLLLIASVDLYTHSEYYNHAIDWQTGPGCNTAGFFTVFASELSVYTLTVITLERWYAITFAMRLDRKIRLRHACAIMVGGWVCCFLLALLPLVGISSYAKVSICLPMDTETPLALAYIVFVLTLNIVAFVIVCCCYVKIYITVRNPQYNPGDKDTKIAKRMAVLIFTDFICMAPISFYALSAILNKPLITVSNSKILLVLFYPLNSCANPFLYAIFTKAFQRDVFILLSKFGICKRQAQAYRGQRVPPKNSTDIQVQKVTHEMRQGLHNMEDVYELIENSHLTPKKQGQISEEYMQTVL
# Luciferin 4-monooxygenase (Photinus pyralis), sequence (P08659 whole entry, looked up): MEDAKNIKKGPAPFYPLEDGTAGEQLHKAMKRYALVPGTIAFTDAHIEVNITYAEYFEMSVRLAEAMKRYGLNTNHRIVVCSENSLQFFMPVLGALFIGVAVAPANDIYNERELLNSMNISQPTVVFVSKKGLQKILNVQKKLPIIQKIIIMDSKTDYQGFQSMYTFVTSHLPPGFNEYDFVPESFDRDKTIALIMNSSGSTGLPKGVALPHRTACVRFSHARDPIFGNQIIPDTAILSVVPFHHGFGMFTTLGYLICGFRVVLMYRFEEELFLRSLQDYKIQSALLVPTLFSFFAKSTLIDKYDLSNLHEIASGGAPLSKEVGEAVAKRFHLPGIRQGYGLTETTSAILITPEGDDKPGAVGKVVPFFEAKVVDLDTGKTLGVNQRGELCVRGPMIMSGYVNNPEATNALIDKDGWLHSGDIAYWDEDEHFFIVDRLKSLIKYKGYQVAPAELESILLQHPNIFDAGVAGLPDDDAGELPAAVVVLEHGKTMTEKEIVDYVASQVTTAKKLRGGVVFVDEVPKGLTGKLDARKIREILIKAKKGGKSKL
compound,measurement,setting,value
CC(C)(c1ccccc1)c1cc(-n2nc3ccccc3n2)c(O)c(C(C)(C)c2ccccc2)c1,Potency,[1],inactive
same,Potency,[2],inactive
same,Potency,[3],inactive
same,Potency,[4],inactive
same,Potency,[5],inactive
same,Potency,[6],inactive
same,Potency,[7],inactive
same,Potency,[8],inactive
c1ccc2c(c1)sc1ccccc12,Potency,[1],31.7 µM (active)
same,Potency,[2],inactive
same,Potency,[3],inactive
same,Potency,[4],inactive
same,Potency,[5],inactive
same,Potency,[6],inactive
same,Potency,[9],inactive
same,Potency,[10],inactive
same,Potency,[7],inactive
same,Potency,[8],inactive
C=CCOCC1CO1 (centres undefined),Potency,[1],inactive
same,Potency,[2],inactive
same,Potency,[3],inactive
same,Potency,[4],inactive
same,Potency,[5],inactive
same,Potency,[6],inactive
same,Potency,[9],inactive
same,Potency,[10],inactive
same,Potency,[7],inactive
same,Potency,[8],inactive
CCCCCCCCCCCCN(C)C,Potency,[1],inactive
same,Potency,[2],inactive
same,Potency,[3],inactive
same,Potency,[4],inactive
same,Potency,[5],inactive
same,Potency,[6],inactive
same,Potency,[9],inactive
same,Potency,[10],inactive
same,Potency,[7],inactive
same,Potency,[8],inactive
O=C1c2ccccc2C(=O)N1SC(Cl)(Cl)Cl,Potency,[1],15.7 µM (active) and 20 µM (active)
same,Potency,[2],26.9 µM (active) and 43.3 µM (active)
same,Potency,[3],24 µM (active) and 19.3 µM (active)
same,Potency,[4],19.1 µM (active) and 15.4 µM (active)
same,Potency,[5],inactive
same,Potency,[6],26.9 µM (active) and 24.3 µM (active)
same,Potency,[9],53.7 µM (active) and 61.1 µM (active)
same,Potency,[10],inactive
same,Potency,[7],19.1 µM (active) and 12.2 µM (active)
same,Potency,[8],3.83 µM (active) and 7.76 µM (active)
ClCc1ccccc1Cl,Potency,[1],inactive
same,Potency,[2],inactive
same,Potency,[3],inactive
same,Potency,[4],inactive
same,Potency,[5],inactive
same,Potency,[6],inactive
same,Potency,[9],inactive
same,Potency,[10],inactive
same,Potency,[7],inactive
same,Potency,[8],inactive
Nc1c(Br)cc(Br)c2c1C(=O)c1ccccc1C2=O,"activity change, negative = inhibition",[1],-3.13% [at 23.6 µM]
same,"viability change, negative = cytotoxic",[2],-15% [at 19 µM]
same,"activity change, negative = cytotoxicity",[3],-15.6% [at 19 µM]
same,"activity, negative = inhibition",[4],102% [at 19 µM]
same,activation,[5],7.31% [at 19 µM]
same,"viability change, negative = cytotoxic",[6],-14.9% [at 19 µM]
same,"activity, negative = inhibition",[9],5.52% [at 19 µM]
same,activation,[10],0.394% [at 19 µM]
same,activation,[7],-6.18% [at 19 µM]
same,"activity change, negative = cytotoxicity",[8],1.81% [at 15.8 µM]
O=S(=O)(c1ccccc1)c1ccccc1,Potency,[1],inactive
same,Potency,[2],inactive
same,Potency,[3],inactive
same,Potency,[4],inactive
same,Potency,[5],inactive
same,Potency,[6],inactive
same,Potency,[9],inactive
same,Potency,[10],inactive
same,Potency,[8],inactive
Nc1ccccc1C(=O)OCCc1ccccc1,Potency,[1],897 nM (active) and 796 nM (active)
same,Potency,[2],inactive
same,Potency,[3],inactive
same,Potency,[4],inactive
same,Potency,[5],54.7 µM (active) and 27.3 µM (active)
same,Potency,[6],inactive
same,Potency,[9],inactive
same,Potency,[10],1.09 µM (active) and 1.37 µM (active)
same,Potency,[8],inactive
COCc1cnc(C2=NC(C)(C(C)C)C(=O)N2)c(C(=O)O)c1 (centres undefined),Potency,[1],inactive
same,Potency,[2],inactive
same,Potency,[3],inactive
same,Potency,[4],inactive
same,Potency,[5],inactive
same,Potency,[6],inactive
same,Potency,[7],inactive
same,Potency,[8],inactive
CC(Oc1cccc(Cl)c1)C(=O)O (centres undefined),Potency,[1],inactive
same,Potency,[2],inactive
same,Potency,[3],inactive
same,Potency,[4],inactive
same,Potency,[5],inactive
same,Potency,[6],inactive
same,Potency,[7],inactive
same,Potency,[8],inactive
CCOC(=O)C1OC1(C)c1ccccc1 (centres undefined),Potency,[1],inactive
same,Potency,[2],inactive
same,Potency,[3],inactive
same,Potency,[4],inactive
same,Potency,[5],inactive
same,Potency,[6],inactive
same,Potency,[7],inactive
same,Potency,[8],inactive
C[C@H](N)[C@H](O)c1ccc(O)c(O)c1,Potency,[1],inactive
same,Potency,[2],inactive
same,Potency,[3],inactive
same,Potency,[4],inactive
same,Potency,[5],inactive
same,Potency,[6],inactive
same,Potency,[9],inactive
same,Potency,[10],inactive
same,Potency,[8],inactive
C1CS1,Potency,[1],inactive
same,Potency,[2],inactive
same,Potency,[3],inactive
same,Potency,[4],inactive
same,Potency,[5],inactive
same,Potency,[6],inactive
same,Potency,[9],19.8 µM (active)
same,Potency,[10],inactive
same,Potency,[7],inactive
same,Potency,[8],inactive
CNC(=O)Oc1cccc(N=CN(C)C)c1,Potency,[1],inactive
same,Potency,[2],inactive
same,Potency,[3],inactive
same,Potency,[4],inactive
same,Potency,[5],inactive
same,Potency,[6],inactive
same,Potency,[7],inactive
same,Potency,[8],inactive
CCc1cnc(C2=NC(C)(C(C)C)C(=O)N2)c(C(=O)O)c1 (centres undefined),Potency,[1],inactive
same,Potency,[2],inactive
same,Potency,[3],inactive
same,Potency,[4],inactive
same,Potency,[5],inactive
same,Potency,[6],inactive
same,Potency,[7],inactive
same,Potency,[8],inactive
C=CCSSCC=C,Potency,[1],inactive
same,Potency,[2],inactive
same,Potency,[3],inactive
same,Potency,[4],inactive
same,Potency,[5],inactive
same,Potency,[6],inactive
same,Potency,[8],inactive
CN1C(=O)CN=C(c2ccccc2)c2cc([N+](=O)[O-])ccc21,Potency,[1],inactive
same,Potency,[2],inactive
same,Potency,[3],inactive
same,Potency,[4],inactive
same,Potency,[5],inactive
same,Potency,[6],inactive
same,Potency,[7],inactive
same,Potency,[8],inactive
O=S(=O)(Cl)Cl,Potency,[1],inactive
same,Potency,[2],inactive
same,Potency,[3],inactive
same,Potency,[4],inactive
same,Potency,[5],inactive
same,Potency,[6],inactive
same,Potency,[7],inactive
same,Potency,[8],inactive
Clc1ccc2ccccc2c1,Potency,[1],inactive
same,Potency,[2],inactive
same,Potency,[3],inactive
same,Potency,[4],inactive
same,Potency,[5],inactive
same,Potency,[6],inactive
same,Potency,[7],inactive
same,Potency,[8],inactive
Cc1ccc2c(C)cccc2c1,Potency,[1],inactive
same,Potency,[2],inactive
same,Potency,[3],inactive
same,Potency,[4],inactive
same,Potency,[5],inactive
same,Potency,[6],inactive
same,Potency,[7],inactive
same,Potency,[8],inactive
CCCCC1C(=O)NC(=O)N(C2CCCCC2)C1=O (centres undefined),Potency,[1],inactive
same,Potency,[2],inactive
same,Potency,[3],inactive
same,Potency,[4],inactive
same,Potency,[5],inactive
same,Potency,[6],inactive
same,Potency,[8],inactive
C#C[C@]1(O)CC[C@H]2[C@@H]3CCC4=CC(=O)CCC4=C3C=C[C@@]21CC,Potency,[1],inactive
same,Potency,[2],inactive
same,Potency,[3],inactive
same,Potency,[4],inactive
same,Potency,[5],inactive
same,Potency,[6],inactive
same,Potency,[8],inactive
O=C(O)c1cc(I)cc(I)c1I,Potency,[1],inactive
same,Potency,[2],inactive
same,Potency,[3],inactive
same,Potency,[4],inactive
same,Potency,[5],inactive
same,Potency,[6],inactive
same,Potency,[7],inactive
same,Potency,[8],inactive
O=C(O)C(Cl)(Cl)Br,Potency,[1],inactive
same,Potency,[2],inactive
same,Potency,[3],inactive
same,Potency,[4],inactive
same,Potency,[5],inactive
same,Potency,[6],inactive
same,Potency,[7],inactive
same,Potency,[8],inactive

# Reference: PubChem BioAssay (Tox21)
